# Laboratory results taken from article PMC12280212.
# What was measured:
# Assay in all cases: cross-linking mass spectrometry
# [1] = target: Actin, cytoplasmic 1 (UniProt P60709)
# [2] = target: Elongation factor 1-alpha 2 (UniProt Q05639)
# [3] = target: Histone H2B type 1-N (UniProt Q99877)
# [4] = target: T1, LIM and SH3 domain protein 1 (UniProt Q14847)
# T1 sequence: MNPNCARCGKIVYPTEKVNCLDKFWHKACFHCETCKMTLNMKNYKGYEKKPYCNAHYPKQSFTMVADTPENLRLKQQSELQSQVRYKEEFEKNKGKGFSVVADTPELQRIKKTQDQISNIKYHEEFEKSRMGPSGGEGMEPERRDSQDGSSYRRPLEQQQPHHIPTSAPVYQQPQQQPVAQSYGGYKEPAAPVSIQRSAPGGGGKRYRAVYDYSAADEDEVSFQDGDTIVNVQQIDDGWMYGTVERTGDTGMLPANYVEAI
# [5] = target: Ubiquitin-ribosomal protein eS31 fusion protein (UniProt P62979)
# [6] = target: Large ribosomal subunit protein eL31 (UniProt P62899)
# [7] = target: Large ribosomal subunit protein uL4 (UniProt P36578)
# [8] = target: Vimentin (UniProt P08670)
# Peptidyl-prolyl cis-trans isomerase A, P62937, sequence (P62937 whole entry): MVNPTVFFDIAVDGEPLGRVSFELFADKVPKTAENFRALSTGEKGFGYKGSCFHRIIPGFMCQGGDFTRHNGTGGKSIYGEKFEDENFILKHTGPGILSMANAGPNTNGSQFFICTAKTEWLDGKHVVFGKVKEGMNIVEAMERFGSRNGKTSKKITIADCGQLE
substance,measurement,setting,value
"Elongation factor 2, P13639",listed as a hit,[1],yes
"Actin, cytoplasmic 1, P60709",listed as a hit,[2],yes
same,listed as a hit,[3],yes
same,listed as a hit,[4],yes
same,listed as a hit,[5],yes
"Peptidyl-prolyl cis-trans isomerase A, P62937",listed as a hit,[3],yes
"Large ribosomal subunit protein uL29, P42766",listed as a hit,[6],yes
"Large ribosomal subunit protein uL6, P32969",listed as a hit,[7],yes
"Protein S100-A6, P06703",listed as a hit,[8],yes
